AmpC no deterg – inhibitors of E. coli AmpC beta-lactamase without detergent. AmpC nitrocefin hydrolysis, absorbance 480 nm, 0.0001% Triton. Potency, µM (titrated, usually from 57.1 µM), inactives show top-dose activity change, negative = inhibition, usual class: inhibitors. 330,000 compounds, 0.52% hits. AID 485341;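 also: plate controls were no compound for no effect and no enzyme for full effect; nearly all actives have a fitted effect of over 20% in size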
Target sequence (P00811 whole entry, looked up): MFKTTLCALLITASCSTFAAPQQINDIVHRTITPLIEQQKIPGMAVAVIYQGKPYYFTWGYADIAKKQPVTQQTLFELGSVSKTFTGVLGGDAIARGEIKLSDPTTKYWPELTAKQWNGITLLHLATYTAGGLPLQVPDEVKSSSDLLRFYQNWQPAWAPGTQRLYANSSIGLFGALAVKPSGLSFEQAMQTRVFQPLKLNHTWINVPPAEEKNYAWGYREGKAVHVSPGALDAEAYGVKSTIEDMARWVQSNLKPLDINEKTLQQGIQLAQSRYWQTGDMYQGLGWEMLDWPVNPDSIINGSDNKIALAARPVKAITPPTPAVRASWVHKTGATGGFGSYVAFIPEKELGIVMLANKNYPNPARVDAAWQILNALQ
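20 mM phosphate pH 7.0 + 0.01% (detergent screen) or 0.0001% Triton X-100; 5.3 nM AmpC reagent; cpd preinc 15 min RT; nitrocefin (800 uM stock) to start; A480 q20 s × 4 min; Activity was normalised to no-enzyme and no-compound control wells.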
AmpC inh detg – AmpC beta-lactamase inhibition with detergent present; AmpC hydrolysis of nitrocefin, absorbance 480 nm, 0.01% Triton; 370,000 compounds, 0.041% hits; AID 485294; Potency, µM (titrated, usually from 114 µM), inactives show at the top dose activity change, negative = inhibition, most hits filed as inhibitors;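 also: 0% = no-compound wells and -100% = no-enzyme wells; nearly all actives have a fitted effect of over 25% in size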
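20 mM phosphate pH 7.0 + 0.01% (detergent screen) or 0.0001% Triton X-100; 5.3 nM AmpC reagent; cpd preinc 15 min RT; nitrocefin (800 uM stock) to start; A480 q20 s × 4 min; Activity was normalised to no-enzyme and no-compound control wells.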
Pf growth 96h – P. falciparum growth inhibition at 96 hours; P. falciparum luciferase reporter growth, 96 h; Potency, µM (series often up to 28.7 µM), for the others: top-dose activity change, negative = inhibition, hits mostly inhibitors; 320,000 compounds, 6.9% hits; AID 504834
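Luminescence readout: decreased luciferase signal marks inhibited growth of reporter-expressing P. falciparum in infected red cells (2% hematocrit, 0.05% parasitemia final), exposed to compound two generations (96 h, 37 C, 5% CO2).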
AMA1 RON2 block – inhibitors of Plasmodium falciparum AMA1-RON2 interaction. AlphaScreen AMA1-biotinylated RON2 peptide binding. Potency, µM (titrated, usually from 58.2 µM), without a hit: top-dose activity change, negative = inhibition, actives largely listed as inhibitors. 360,000 compounds, 0.2% hits;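 also: 0% = vehicle wells and -100% = peptide control; nearly all actives have a fitted effect of over 45% in size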
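AMA1 (3D7) with his tag at 25 nM final met compounds first, then biotinylated RON2 peptide at 25 nM; detection used donor plus acceptor beads, 10 µg/mL apiece, read by AlphaScreen after 30 min at room temperature.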
Pf growth 48h – inhibits P. falciparum growth in the first generation, 48 h; P. falciparum luciferase growth in erythrocytes, 48 h; Potency, µM (titrated, usually from 28.7 µM), for inactives: top-dose activity change, negative = inhibition, hits mostly inhibitors; 310,000 compounds, 5.9% hits; AID 504832
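A one-generation exposure of luciferase-tagged malaria parasites in RPMI 1640/Albumax erythrocyte culture, 37 C and 5% CO2. Inhibition is inferred from decreased luminescence after adding detection reagent.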
HCV inh – inhibitors of hepatitis C virus infection. Huh7.5.1 HCVcc-Cre infection, luciferase reporter, 44 h. Potency, µM (highest dose often 41.8 µM), inactives show at the top dose activity change, negative = inhibition, usual class: inhibitors. 340,000 compounds, 3.4% hits. AID 651820
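Infectious HCVcc-Cre (~0.5 moi) was added to cells just after compound, with cells seeded 4 h earlier at 1,000 per well. Luciferase activity after 44 h culture reported infection; substrate was incubated 15 min at room temperature before reading.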
* marks the source's active call; other numbers are inactive results; ? = inconclusive; · = no result given; [ ] = remark or other dose. Sampled rows, rich in hits. Any-hit rate of the full collection: about 11%. Calls follow the shape of the dose curve; as a rule, active = well fitted curve in the direction sought with a large enough effect; inconclusive = small, poorly fitted or top-dose-only effect, or another doubt; inactive = no such curve, though single readings can be large; an effect the other way counts as inactive or inconclusive. Unless noted, % is scaled to controls: 0 for no effect and ±100 for the full control effect; potency is read from the fitted curve at half-maximal effect.

SMILES | AmpC no deterg | AmpC inh detg | Pf growth 96h | AMA1 RON2 block | Pf growth 48h | HCV inh
N=c1c2c(ncn1CCN1CCOCC1)Oc1cc(O)ccc1C2c1ccccc1 (centres undefined) | -7% | 2% | ? | -13% | ? | -15%
O=C(NCc1cccc(Br)c1)C1CCCCN1S(=O)(=O)c1ccc(F)cc1 (centres undefined) | · | 1% | · | · | · | ·
COc1ccccc1NC(=O)CCn1nc(-c2ccccc2)c2ccccc2c1=O | · | -2% | · | · | · | ·
COc1ccc(CCN)cc1OC | 11% | -4% | ? | 6% | -18% | 5%
Oc1c(C(c2ccccc2Cl)N2CCCC2)ccc2cccnc12 (centres undefined) | -32% | 3% | ? | -16% | -54%[1.15 µM] | 10µM*
COc1ccc2c(Sc3ccc(Cl)cc3)c(C(=O)NCCCN3CCCCC3)[nH]c2c1 | · | -5% | · | · | · | ·
Cn1cc(/C=C(\NC(=O)c2ccccc2Cl)C(=O)NCCCN2CCOCC2)c2ccccc21 | 38% | -2% | 10µM* | 0% | ? | -11%
Cn1nc(C(F)(F)F)c(-c2ccc(F)cc2)c1NC(=O)Nc1ccc(F)cc1 | -25% | 6% | 0.47µM* | 8% | 0.83µM* | ?
COC(C#CCCN(C)C)(c1ccccc1)c1ccccc1 | 31% | -11% | ? | 7% | 1.7µM* | -16%
CC(C)NC(=O)CN1C(=O)CCn2nc(-c3cn(C)c4ccccc34)cc21 | · | 23% | · | · | · | ·
COc1ccccc1OCC(=O)NCC1CCCN(C(=O)c2ccccc2C(C)=O)C1 (centres undefined) | -2% | ? | 17µM* | 12% | 6% | ·
Cc1ccc(NC(=O)CC2Oc3ccccc3NC2=O)cc1C (centres undefined) | · | 16% | · | · | · | ·
CCOC(=O)c1cccc(NC(=O)Cn2ncc3c4ccccc4n(Cc4ccccc4)c3c2=O)c1 | · | 19% | · | · | · | ·
CS(=O)(=O)N(CC(=O)N1CCN(Cc2ccc3c(c2)OCO3)CC1)Cc1ccc(Cl)cc1 | 145% | -11% | 1.9µM* | -6% | · | 13µM*
CCOc1ccc2cc(C#N)c(SCC(=O)NC(C)CC)nc2c1 (centres undefined) | -9% | -15% | 7.4µM* | · | 3% | ·
CCCCc1ccc(NC(=O)c2cc3c(=O)n4ccccc4nc3n2C)cc1 | · | 13% | · | · | · | ·
CCOC(=O)c1c(-c2ccccc2)csc1NC(=O)C1CCCO1 (centres undefined) | -9% | -14% | 1% | 0% | -7% | 10µM*
NCCCn1c(C(=O)c2cc(Cl)c(N)c(Cl)c2)c2ccc(C(F)(F)F)cc2[n+]1[O-] | 101% | -2% | ? | 0% | 6.6µM* | -7%
Clc1ccc(CN2CCCCCC2)cc1 | -13% | -9% | ? | 4% | 1% | -18%
COc1ccc(NC(=O)C(=O)NCC(c2cccnc2)N2CCc3ccccc3C2)cc1 (centres undefined) | · | -6% | · | · | · | ·
CC(C)CC1c2[nH]c3ccccc3c2CCN1C(=O)C1CCOCC1 (centres undefined) | 79% | 4% | 4% | 4% | 4.7µM* | 1%
CCOC(=O)Cn1c(=O)oc2cc(S(=O)(=O)NCc3cccs3)ccc21 | -20% | ? | 13µM* | 24% | · | 13%
Cc1[nH]c2c(C)cccc2c1CCNC(=O)c1ccc2c(c1[N+](=O)[O-])C(=O)c1ccccc1C2=O | -39% | -1% | ? | -16% | 12µM* | ?
CCCc1nc2sc3c(N4CCC(C)CC4)ncnc3c2c2c1CCCC2 | · | 19% | · | · | · | ·
NC(N)=NC(N)=Nc1ccc(O)cc1 | -20% | -10% | -3% | 0% | ? | -3%
SMILES | AmpC no deterg | AmpC inh detg | Pf growth 96h | AMA1 RON2 block | Pf growth 48h | HCV inh
CN(C)CCCN(C(=O)c1ccco1)c1nc2ccc(F)cc2s1 | 28% | 2% | -27% | 0% | 43% | ?
COc1ccc(CCN(Cc2ccccn2)C(=S)Nc2ccccc2Cl)cc1OC | 66% | -12% | 13µM* | -20% | ? | -28%
C/C(=N\Nc1nc(C)cc(-c2ccccc2)n1)c1ccc(C)o1 | -2% | 1% | 1µM* | 77% | 13µM* | ?
CC(C)C(=O)Nc1cccc(C(=O)Nc2ccc(S(=O)(=O)N3CCOCC3)cc2)c1 | -28% | -17% | 10µM* | 13% | -11% | -29%
Oc1ccc(CNc2cccc(C(F)(F)F)c2)c2cccnc12 | -27% | ? | ? | · | 10µM* | ·
Cc1oc(-c2ccc(Cl)cc2)nc1CS(=O)CC(=O)NCCCN1CCN(Cc2ccccc2)CC1 (centres undefined) | 182% | 0% | 9.3µM* | -9% | ? | 1.3µM*
O=S(=O)(/C=C/c1ccccc1)N1CCN(c2nc(-c3cccnc3)nc3ccccc23)CC1 | -29% | 1% | ? | -4% | ? | ?
Cc1ccc(-c2csc(N(C)C(=O)c3c(C)nn(-c4ccccc4)c3Cl)n2)cc1 | ? | 3% | ? | -2% | 12µM* | -24%
CC1(C)C2CCC1(C)C(NC(=O)CCN1CCCCC1)C2 (centres undefined) | 14% | ? | 0.093µM* | -1% | 5% | -21%
Cc1ccc(C=C2C=C(c3ccccc3)OC2=O)cc1 | · | · | · | -10% | · | ·
COc1ccc(-c2nc(SCC(=O)N3CCC(C)CC3)n[nH]2)cc1 | · | 13% | · | · | · | ·
CCc1cc2c(cc3c(=O)n(CC(=O)N4CCN(c5cccc(C)c5C)CC4)nc(CC)n32)s1 | · | 3% | · | · | · | ·
CCN1CCN(C(=O)c2cc(COc3ccc4ncccc4c3)on2)CC1 | -3% | 4% | 3% | 2% | -4% | 11µM*

Source: PubChem BioAssay (National Center for Advancing Translational Sciences (NCATS))
